FUS yeast rescue – qHTS for Suppressors of FUS Proteinopathy: Primary screen using FUS-linked yeast assay; actives 0.24% (n = 390,000); S. cerevisiae FUS-expressing, growth rescue, OD600, 24 h; Potency, µM (top dose mostly 76.6 µM), hits mostly activators; AID 1347120, 2019;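 further: potency means the concentration at half of the fitted maximal effect; plate controls were DMSO vehicle for no effect and reference control for full effect; nearly all actives have a fitted effect of over 55% in size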
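Restored growth of FUS-toxic S. cerevisiae, read as 600 nm absorbance after 24 h at 30C in galactose medium (starting OD 0.005). Controls CP55940 and DMSO.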
ELG1 repair inh – qHTS screen for small molecules that inhibit ELG1-dependent DNA repair in human embryonic kidney (HEK293T) cells expressing luciferase-tagged ELG1; HEK293T ELG1-luciferase reporter, luminescence, 16 h; DNA damage induced by 5-fluorouridine; Potency, µM (series often up to 46.1 µM), without a hit: at the top dose activity change, negative = inhibition, usual class: inhibitors; actives 2.3% (n = 330,000); further: potency means the concentration at half of the fitted maximal effect; on the % scale 0 is the no-effect control and ±100 the full control effect; nearly all actives have a fitted effect of over 55% in size
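Step one: seed 2,000 cells per well. Step two: pin-transfer compound or DMSO alongside 5-fluorouridine. Step three: incubate 16 hr, 37 °C, 5% CO2. Step four: add ONE-Glo, wait 30 min, read luminescence.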
Giardia kill – Small Molecules that selectively kill Giardia lamblia: qHTS; actives 0.15% (n = 340,000); Giardia lamblia trophozoite viability; activity change, % at 7.66 µM, hits read low; AID 540267, 2011; in the data active means activity change below about -80%; inconclusive means between about -30% and that limit;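 further: parasites exposed to compound for two days anaerobically before the ATP read; on the % scale 0 is the no-effect control and ±100 the full control effect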
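Trophozoite viability was measured as ATP-dependent luminescence, read 15-30 min after reagent addition. Before that, parasites at 100 cells/well were exposed to compounds for 48 h, anaerobically, at 37 deg C.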
TRPV1 potentiator – HTS Assay for Compounds that Act as Potentiators of the Vanilloid Receptor 1. AID 540277, 2011. potentiation, % at 8.33 µM. actives 0.02% (n = 320,000). TRPV1-expressing cells, Fluo-8 calcium influx, capsaicin EC20 potentiation; in the data active means potentiation above about 80%; inconclusive means between about 30% and that limit; further: 0% is about no effect
Target sequence (Q8NER1 whole entry, looked up): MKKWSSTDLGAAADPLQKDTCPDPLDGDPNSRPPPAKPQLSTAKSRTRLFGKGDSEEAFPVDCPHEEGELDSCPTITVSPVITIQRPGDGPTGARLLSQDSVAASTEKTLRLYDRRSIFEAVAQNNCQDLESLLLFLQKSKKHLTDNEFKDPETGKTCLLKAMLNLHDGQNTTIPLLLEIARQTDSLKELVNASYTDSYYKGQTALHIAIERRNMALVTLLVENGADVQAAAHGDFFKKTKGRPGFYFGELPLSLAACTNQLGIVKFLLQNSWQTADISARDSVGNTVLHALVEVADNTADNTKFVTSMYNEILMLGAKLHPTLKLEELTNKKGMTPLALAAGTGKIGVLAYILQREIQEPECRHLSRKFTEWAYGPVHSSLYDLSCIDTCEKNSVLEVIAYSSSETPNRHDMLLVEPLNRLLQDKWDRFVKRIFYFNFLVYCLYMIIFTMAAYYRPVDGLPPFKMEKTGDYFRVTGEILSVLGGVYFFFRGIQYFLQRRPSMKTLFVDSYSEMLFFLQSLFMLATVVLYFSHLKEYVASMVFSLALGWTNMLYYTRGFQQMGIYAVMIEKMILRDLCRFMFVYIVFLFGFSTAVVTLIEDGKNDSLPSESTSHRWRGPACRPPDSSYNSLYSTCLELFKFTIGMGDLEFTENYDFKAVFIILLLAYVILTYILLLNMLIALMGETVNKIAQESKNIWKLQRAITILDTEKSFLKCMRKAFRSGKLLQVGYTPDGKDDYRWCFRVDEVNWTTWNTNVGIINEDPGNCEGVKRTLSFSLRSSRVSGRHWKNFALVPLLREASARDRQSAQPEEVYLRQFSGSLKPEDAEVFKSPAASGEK
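Fluo-8 calcium influx in TRPV1-expressing cells, kinetic read (ex 480/em 520 nm). Compound added and read 3 min for agonist activity, followed by capsaicin at EC20 final and 2 min further read for enhancement.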
TRPV1 agonist – HTS Assay for Compounds that Act as Agonists of the Vanilloid Receptor 1 | TRPV1-expressing cells, Fluo-8 calcium influx, agonist mode | AID 540275, 2011 | activation, % at 8.33 µM | actives 0.19% (n = 320,000); in the data active means activation above about 80%; inconclusive means between about 30% and that limit; further: 0% is about no effect
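Fluo-8 calcium influx in TRPV1-expressing cells, kinetic read (ex 480/em 520 nm). Compound added and read 3 min for agonist activity, followed by capsaicin at EC20 final and 2 min further read for enhancement.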
Starred values were filed as active, the others as inactive; i = inactive; ? = inconclusive; / = no result shown. The list is not random: actives were taken first. Their share in the collection is about 2.3%. Unless noted, the call rests on the fitted dose curve; in most records, active means well fitted curve in the direction sought with a large enough effect; inconclusive means small, poorly fitted or top-dose-only effect, or another doubt; inactive means no such curve, though single readings can be large; an effect the other way counts as inactive or inconclusive.

SMILES	FUS yeast rescue	ELG1 repair inh	Giardia kill	TRPV1 potentiator	TRPV1 agonist
O=C(c1cccc(Cl)c1)N1CCN(c2ncnc3c2cnn3-c2ccccc2)CC1	i	12µM*	22	-12	3
CCOC(=O)[C@]12CCCC=C1N(Cc1ccc(Cl)cc1Cl)C(=O)[C@H](CC(=O)N1CCN(C(=O)c3ccco3)CC1)C2	18µM*	/	/	/	/
CCOC(=O)c1ccc2c(c1)N(Cc1ccc(F)cc1Cl)C(=O)c1ccccc1S2	i	/	/	/	/
O=C(c1ccccc1)c1c2c(cc3sc4ccccc4[n+]13)-c1cccc3cccc-2c13	?	18µM*	0	17	?
O=C(Nc1ccc2oc(-c3ccccc3F)nc2c1)c1ccc([N+](=O)[O-])o1	i	2%	-96*	2	0
OCc1ccc2c(c1)c(-c1ccc3c(c1)OCCO3)c(-c1ccccc1)n2-c1ccccc1	i	16µM*	-9	2	?
Cc1cccc(C)c1NC(=S)NC(=O)c1cccc(Cl)c1	i	/	/	/	/
COc1ccccc1CNC(=O)c1cc(S(=O)(=O)N2CCCC(C)C2)cn1C (configuration not stated)	i	/	/	/	/
COc1ccc(-c2nc(CNC(=O)NC3CCCCC3)c(C)o2)c(OC)c1	i	/	/	/	/
Cc1ccc(Cn2c(=O)c3ccccc3n3c(-c4ccccc4)nnc23)cc1	i	/	/	/	/
COc1cc(NC(=O)c2cc(S(=O)(=O)N3CCCCC3)ccc2N2CCOCC2)cc(OC)c1	i	?	6	28	0
COc1ccc(C(=O)Nc2ccc3[nH]ccc3c2)cc1	i	/	-89*	/	/
C=CCn1c(SCC(=O)N2CCOCC2)nc2sc(CC)cc2c1=O	/	?	13	/	/
CC[C@@H]1C=C(C)C[C@H](C)C[C@H](OC)[C@H]2O[C@@](O)(C(=O)C(=O)N3CCCC[C@H]3C(=O)O[C@H](/C(C)=C/[C@@H]3CC[C@@H](O)[C@H](OC)C3)[C@H](C)[C@@H](O)CC1=O)[C@H](C)C[C@@H]2OC	/	8.2µM*	/	0	2
O=C(NCc1nc2ccccc2[nH]1)C1=C[C@H](c2ccccc2)C[C@H](OCc2ccc(CO)cc2)O1	i	21µM*	-2	25	2
Cc1ccc(C)c(N2CCN(c3nc4ccccc4c4nc(CCn5nc(C)cc5C)nn34)CC2)c1	i	/	/	/	/
CC(C)Cn1c(N)c(C(=O)COC(=O)c2ccncc2)c(=O)n(C)c1=O	i	?	-6	-9	0
Cc1ccc(NC(=O)CCCn2c(=O)c3cccn3c3ccccc32)c(C)c1	i	/	/	/	/
Cc1ccccc1-n1nnnc1SCC(=O)c1c(N)n(C2CC2)c(=O)[nH]c1=O	i	21µM*	-25	7	4
CCOCCCn1c(=N)c(C(=O)NCC2CCCO2)cc2c(=O)n3cc(C)ccc3nc21 (configuration not stated)	i	/	/	/	/
CCS(=O)(=O)N1Cc2ccccc2CC1C(=O)Nc1nnc(SCc2c(Cl)cccc2Cl)s1 (configuration not stated)	/	13%	-6	5	-5
Cc1ccc(Cl)cc1NC(=O)Cn1c(=O)c(CNc2ccccc2)cc2cc3c(cc21)OCCO3	28µM*	/	/	/	/
COCCCNC(=O)C[C@H]1C[C@@]2(C(=O)OC)C(=C[C@H](C3CCCC3)O[C@@H]2C)N(Cc2ccco2)C1=O	i	/	/	/	/
O=C(c1cc(-c2cccc3ccccc23)nc2ccccc12)N1CCN(CCO)CC1	i	4.6µM*	-12	/	/
CCOc1cc(C(c2c(C)[nH][nH]c2=O)c2c(C)[nH][nH]c2=O)ccc1OC(=O)c1cccc([N+](=O)[O-])c1	35µM*	-1%	11	-1	4
SMILES	FUS yeast rescue	ELG1 repair inh	Giardia kill	TRPV1 potentiator	TRPV1 agonist
O=S(=O)(O)c1cc(O)c2c(O)c(N=Nc3cc(Cl)ccc3O)c(S(=O)(=O)O)cc2c1	i	?	-3	1	-2
C[C@]12c3[nH]c4ccc(Cl)cc4c3CCN1C(=O)[C@@H](CC(=O)NCCc1ccccn1)C[C@@H]2C(=O)N1CCCCC1	i	7.3µM*	7	/	/
CCOc1ccc(-n2c(SCC(=O)c3ccccc3Cl)nnc2-c2ccncc2)cc1	18µM*	/	/	/	/
CCN1CCN(c2oc(/C=C/c3cc(OC)c(OC)c(OC)c3)nc2C#N)CC1	i	/	/	/	/
CCOc1ccc2[nH]c(=O)c(CN(Cc3cccnc3)C(=O)Nc3ccccc3OC)cc2c1	i	?	-5	1	-1
COc1cc(-c2nn3c(C4CCCCC4)nnc3s2)cc(OC)c1OC	i	5.8µM*	8	23	-1
O=[N+]([O-])c1ccc(C[n+]2cccc3ccc4cccnc4c32)cc1	i	7.3µM*	11	-1	-2
COc1ccc(C(=O)Nc2sc3c(c2C(=O)NCc2ccco2)CCCC3)cc1OC	i	16µM*	13	0	11
Cc1c(C(=O)N2CCOCC2)sc2ncnc(N3CCc4ccccc4C3)c12	i	12%	-22	-13	?
CCc1ccc(S(=O)(=O)/N=C2\C=C(NS(=O)(=O)c3ccccc3)C(=O)c3ccccc32)cc1	i	-30%	-22	-11	-3
Cc1ccc2c(c1)CCCN2C(=O)c1ccoc1C	5.6µM*	0%	36	-11	0
Cc1ccc(C)c(N2CCN(C(=O)C3CCCN(c4ncnc5c4nc4n5CCCCC4)C3)CC2)c1 (configuration not stated)	?	13µM*	-12	-5	?
CCCn1c(=O)c2c(nc3n2CCN3Cc2ccco2)n(C)c1=O	i	?	11	8	-2
Cc1ccc(C2=N/C(=C\c3cccs3)C(=O)N2Nc2ccccc2)cc1	i	15µM*	-25	-7	?
COc1ccccc1NC(=O)C1=C(C)Nc2c(C(=O)Nc3ccc(F)cc3)cnn2C1c1ccc(Cl)cc1 (configuration not stated)	i	/	/	/	/
Cc1ccc(NC(=O)Cn2c(=O)n(CCCCC(=O)NCCc3ccccc3)c(=O)c3ccccc32)c(C)c1	i	/	/	/	/
